This is a sample that favours compounds with a hit; in the whole collection about 1.4% have one here.
BJeLR viability: MLPCN primary cell-based screen for lethality selective to Ras in HRASV12 cells. hit rate 0.17% among 300,000. inhibition, % (no concentration beside the values). BJeLR (HRASV12) viability, CellTiter-Glo ATP luminescence, 48 h. AID 1554, 2009; in the data active = inhibition above about 50%; inconclusive = no clear call, values can overlap the other calls
RecA intein inh: Mtb RecA intein splicing inhibitors, primary screen, biochemical, fluorescence, HTS. inhibition, % (concentration not given with the values). hit rate 0.75% among 290,000. cell-free RecA intein splicing; in the data active = inhibition above about 30%; inconclusive = no clear call, values can overlap the other calls;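 also: 0% = vehicle wells and 100% = reference inhibitor control wells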
Mtb hypoxia inh: PubChem AID 1159583; M. tuberculosis hypoxia-regulated fluorescent reporter, fluorescence; fluorescence inhibition, % (test concentration not listed); hit rate 0.1% among 300,000; in the data active = fluorescence inhibition mostly above about 23%, no sharp cut-off; inactive = mostly below about 17%
PrPC TRFRET: inhibitors of human cell surface prion protein PrPC, primary screen, cell-based, TR-FRET; TR-FRET read-out; hit rate 0.43% among 370,000; inhibition, % at 13.8 µM; Major prion protein (Homo sapiens), P04156; in the data active = inhibition above about 24%; also: 0% = median of the test wells and 100% = reference compound wells
SARS 3CLpro inh: SARS-CoV 3CLpro protease inhibitors, primary screen, biochemical, quenched FRET; Replicase polyprotein 1ab (Severe acute respiratory syndrome coronavirus), P0C6X7; recombinant SARS-CoV 3CLpro, quenched FRET peptide cleavage; inhibition, % at 6 µM; hit rate 0.14% among 290,000; AID 1706, 2009; in the data active = inhibition above about 12%
PrP UTR inh: inhibition of PrP 5' UTR reporter expression. inhibition, % (test concentration not listed). cell-based PrP 5' UTR mRNA reporter, plate reader. hit rate 0.35% among 340,000. AID 488862, 2010; in the data active = inhibition above about 52%; also: 0 = median of the neutral control wells
PrP UTR cherry: prion 5' UTR mRNA inhibition, cherry-pick retest; shares compounds with PrP UTR inh; cell-based prion protein 5' UTR reporter, plate reader; inhibition, % at 2.5 µM; hit rate 48% among 1,100; AID 504592, 2011; in the data active = inhibition above about 54%; inconclusive = no clear call, values can overlap the other calls
* marks the source's active call; other numbers are inactive results; i = inactive; ? = inconclusive; . = no result shown.

SMILES	BJeLR viability	RecA intein inh	Mtb hypoxia inh	PrPC TRFRET	SARS 3CLpro inh	PrP UTR inh	PrP UTR cherry
CCc1cccc(CC)c1N(COC)C(=O)Cn1c(CO)nc2ccccc21	-2	1	10	8	1	-23	.
Fc1ccc(-c2nnc(NC3=NCCCCC3)o2)cc1	17	1	.	5	-4	78*	64*
CC[C@@H]1C(c2ccccc2)=NN(c2ccccc2)[C@H]1C(=O)N1CCOC1=O	.	.	-2	11	.	62*	-36
COc1ccc2c(c1)CCC1C2CC[C@]2(C)C(C(=O)O)CC12 (stereo not given in full)	.	.	9	.	.	.	.
COc1ccccc1C(=O)Nc1nc2ccccc2[nH]1	109*	0	.	-9	-11	92*	93*
COc1ccc(C(CNC(=O)C(CCSC)NC(=O)c2ccccc2Cl)N2CCCCC2)cc1 (stereo not given)	.	.	11	1	.	72*	-21
Oc1ccc(Cl)cc1C=Nc1ccccc1Br	-12	-2	12	8	-7	57*	-6
C(=NN1CCCCCC1)c1ccc2ccccc2n1	.	.	12	1	.	94*	91*
C=CCSc1nnc(NC(=O)CSc2nnc(C)s2)s1	1	-2	.	3	3	81*	-34
CC(C)C[C@@]12C(=O)N(c3cccc(F)c3)C(=O)N1C(c1ccc(F)cc1)C1C(=O)N(C3CCCCC3)C(=O)C12 (stereo not given in full)	.	.	7	.	.	.	.
CC(C)CC(CC#N)N1CCN(Cc2ccccc2)CCC1=O (stereo not given)	.	.	1	.	.	.	.
CC(C)N(Cc1cc2ccccc2[nH]c1=O)C(=O)c1cccc([N+](=O)[O-])c1	-8	1	8	-6	3	68*	-7
CC1CC[C@]2(C(=O)O)CC[C@]3(C)C(=CCC4[C@@]5(C)CCC(O)C(C)(C)C5CC[C@]43C)C2C1C (stereo not given in full)	.	.	-2	.	.	.	.
CCOc1ccc2c(c1)C(C)=CC(C)(C)N2S(=O)(=O)c1ccc(C)cc1	27	.	0	10	4	66*	87*
O=C(N/N=C/c1cc2c(cc1Br)OCO2)c1cccnc1	2	-1	.	-8	2	62*	-14
CNC(=O)c1ccsc1NC(=O)c1ccccc1	-4	1	1	5	.	-9	.
COc1ccc(OCc2cccc(C(=O)O)c2)cc1	42	-1	3	-1	.	93*	94*
O=S(=O)(NCCc1ccccc1)c1ccc(F)cc1Br	.	.	11	7	.	53*	-9
CC(C)CCN1C(Nc2ccccc2)=NCC1Cc1ccccc1 (stereo not given)	.	.	3	.	.	.	.
COC1=C(C)C(=O)C2=C(C1=O)C(CO)N1C(C#N)C3CC4C(C1C2N1CCOC41)N3C (stereo not given)	.	.	.	-7	.	76*	92*
CS(=O)(=O)c1nc(-c2ccc(F)cc2)cc(C(F)(F)F)n1	-6	.	-4	4	2	-5	.
CCN1C(=O)C(=CN2CCN(c3ccccc3)CC2)SC1=S	.	.	6	.	.	.	.
CSc1ccccc1NC(=O)C(C)N(C)CC(=O)N1CCN(Cc2ccccc2)CC1 (stereo not given)	.	.	8	0	.	74*	-10
COc1cc2c(c(OC)c1O)-c1ccc(OC)c(=O)cc1C(NC(=O)C(F)(F)F)CC2 (stereo not given)	.	.	.	-11	.	54*	90*
Cc1ccccc1C(=O)O/N=C(\N)c1ccccc1	1	1	3	2	-3	56*	55*
SMILES	BJeLR viability	RecA intein inh	Mtb hypoxia inh	PrPC TRFRET	SARS 3CLpro inh	PrP UTR inh	PrP UTR cherry
O=C(O)c1cccc(NC(=S)NN=Cc2ccccc2OCc2cccc(Br)c2)c1	.	.	-3	.	.	.	.
COc1cc2c(cc1OC)C(=O)N1C3c4cc(C)ccc4OCC3C(c3ccccc3)[C@]1(C)C(=O)N2 (stereo not given in full)	.	.	0	.	.	.	.
O=Cc1cn(Cc2cccc([N+](=O)[O-])c2)c2ccccc12	-23	-1	15	-8	0	71*	16
Nc1nc2n(n1)C(=O)CC(c1ccccc1[N+](=O)[O-])N2 (stereo not given)	9	.	12	-1	2	78*	2
Cc1cc(NC(=O)CSc2nnc(-c3ccco3)n2C)no1	.	.	-7	-5	.	88*	7
COc1cc2c(cc1OC)CN1CCc3cc(OC)c(OC)cc3C1C2 (stereo not given)	.	.	.	-16	.	.	.
Cc1ccnc(NC(=O)c2cc3ccccc3o2)c1	19	-8	8	0	.	58*	?
O=C(O)CCN(CCC(=O)O)c1ccccc1	-1	-1	1	-3	2	-23	.
CCOc1ccc(C=NNC(=O)C(OC)c2ccccc2)cc1 (stereo not given)	.	.	4	.	.	.	.
C#CCOCCOCCOCCNc1nc(N2CCOCC2)nc(N2CCN(C(=O)C(CCCCN)n3cc(CN)nn3)CC2)n1 (stereo not given)	.	.	10	.	.	.	.
Cc1ccccc1C(=O)NNC(=O)C12CC3CC(CC(C3)C1)C2	-10	.	-7	8	4	88*	-16
COc1cc2c(cc1OC)C(=CC#N)NC(C)(C)C2	.	.	5	.	.	.	.
COc1ccc(C2=Nn3c(nnc3-c3ccccc3C(F)(F)F)SC2)cc1OC1CCOC1 (stereo not given)	.	.	-2	5	.	15	.
C[C@]12CCC(=O)C[C@@H]1CC[C@@H]1[C@@H]2CC[C@]2(C)C=CC[C@@H]12	-14	4	.	-3	1	66*	9
COc1cc([C@@H]2c3cc4c(cc3[C@H](O)[C@H]3COC(=O)[C@H]23)OCO4)cc(OC)c1OC	42	-4	.	11	-1	67*	85*
COCCNC(=O)CCSc1nc(-c2ccc(OC)cc2)cc(C(F)(F)F)n1	-1	2	.	-2	0	0	.
CC1CN(C(=O)CCC(=O)NCc2ccc(Cl)cc2)c2ccccc2S1 (stereo not given)	-5	0	.	14	-1	63*	-13
CCC(=O)c1ccc(OCC(=O)c2ccc3c(c2)NC(=O)CO3)cc1	-3	0	1	5	1	-16	.
COc1cc(C2c3cc4c(cc3C(OC3OC5COC(c6cccs6)OC5C(O)C3O)C3COC(=O)C23)OCO4)cc(OC)c1O (stereo not given)	73*	-3	.	13	1	71*	61*
O=C(N/N=C/c1c(O)n(Cc2ccccc2)c(=O)[nH]c1=O)c1ccccc1O	9	21	8	7	-6	-28	.
Cc1ccc(C(=O)Nc2cnc3ccccc3c2)cc1	9	2	10	-1	0	89*	87*
